{"source": "PubChem BioAssay AID1508600", "about": "(Functional Genomics Laboratory (NCATS/FGL), 2020)", "note": "The whole screen tested about 53,000 sequences, of which about 3,700 (7%) were called active. This excerpt belongs to a sample that is enriched for actives. Values without a mark were called inactive.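 How the source made its calls: active means gene knockdowns whose robust z-score for IL-1 alpha signal is at least 2 or at most -2, so actives lie on both sides; inactive means the rest.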", "data": [{"assay": "Components of the Cytosolic LPS Sensing Pathway: Gene Identification via Genome-wide siRNA Screen;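 further: robust z of the log signal after scaling to non-targeting control siRNA wells of the plate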", "settings": "RAW264.7 macrophages, IL-1a HTRF, actives lie on both sides, screened at 100 nM (by protocol), cells primed 5 h with Pam3CSK4 first", "method_in_brief": "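Read-out: IL-1a HTRF on supernatant, divided by plate negative-control median ×100, log-transformed and converted to robust z-score. Cells were RAW264.7 given 100 nM siRNA, Pam3CSK4-primed 5 hours, then LipidA-transfected 24 hour.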", "values": [{"sequence": "GGAGCUCUGGGACAAAUUCTT against Tbx20", "z-score": 1.34}, {"sequence": "CCAGGAUUCCGACUGAAUCTT against Oscp1", "z-score": -0.367}, {"sequence": "CCUAGUGUGUGCUUUUCGGTT against Akr7a5", "z-score": -0.502}, {"sequence": "GUAAAAUGUUCACUAAAGCTT against Olfr1248", "z-score": -1.14}, {"sequence": "GCAGUUUUAACUGGCCAUATT against Nr2f2", "z-score": 1.7}, {"sequence": "GGAAAUCAGCUGUGAAAAATT against Fbxl20", "z-score": -0.628}, {"sequence": "CCGCGUGUAUAAGUUGGUGTT against Mrpl9", "z-score": 1.23}, {"sequence": "CCUCUGUUUGUGCGCCAUATT against Uqcrfs1", "z-score": 0.402}, {"sequence": "GGAUAAUUGGGAUGAUGACTT against Sem1", "z-score": "-2.24 (active)"}, {"sequence": "GGCUCCAUAUGGAAUGCAGTT against Ets2", "z-score": 0.571}, {"sequence": "GGACCUUCCAGCAAGAUUUTT against Rnf13", "z-score": 0.28}, {"sequence": "CCAAGCUACCAGGGUUUUUTT against Abcb9", "z-score": "2.1 (active)"}, {"sequence": "GGAGUUGUGGAAUUCUCUATT against Extl2", "z-score": -1.3}, {"sequence": "GGAAAAAUUAGACCGUGAGTT against Pcdhb4", "z-score": -0.299}, {"sequence": "GGGUGCAUUUGAGAAGAUCTT against Casd1", "z-score": "4.11 (active)"}, {"sequence": "GGCACUUUCCCUAUAUUGUTT against Col26a1", "z-score": -1.57}, {"sequence": "GGUGUCAGAGGUAUUUUCATT against Bik", "z-score": -0.0455}, {"sequence": "GGCUGUAUGACUCAGCUCUTT against Olfr711", "z-score": -0.912}, {"sequence": "GGUUAUCAUCUUGUGAAAATT against Srpk1", "z-score": -0.628}, {"sequence": "GCCACUCCUAUGAGUGUUATT against Cdk18", "z-score": 0.236}, {"sequence": "GCGCAGAACCCAGAUGAAGTT against Necap2", "z-score": 0.836}, {"sequence": "GGUCACAUUUAAUGUCACATT against Itgam", "z-score": -0.789}, {"sequence": "CCUGUUACCCUAUAUUUUGTT against Vmn1r82", "z-score": -1.02}, {"sequence": "GCUACAGACUGAACAAUGATT against Rbm17", "z-score": "-2.08 (active)"}, {"sequence": "GGGAAGAUUGAUUUUAUCGTT against Abcb11", "z-score": "2.31 (active)"}, {"sequence": "GCAUUCAGUUGGGACAGUATT against Hsh2d", "z-score": 0.443}, {"sequence": "GGUGAAGGUACGAGUAAGATT against Prkra", "z-score": -0.809}, {"sequence": "GCAUGAAGAGCUAAUGCUATT against Eprs", "z-score": -0.364}, {"sequence": "GGAGAAAGUGGACAGGGCUTT against Jph4", "z-score": 0.00563}, {"sequence": "GGCUUUGUCGUUAAUUUUUTT against Auh", "z-score": 0.322}, {"sequence": "GGAAGUUCCACGUUAUUGUTT against Eif2b2", "z-score": -1.3}, {"sequence": "GGCCCACAAGGCUGUUUUGTT against Zfp131", "z-score": 0.459}, {"sequence": "GGUUUGCAUAUCUCACCCUTT against Sirt6", "z-score": "-2.38 (active)"}, {"sequence": "GGAGACUGCUAUAUUGGCUTT against 1700092C17Rik", "z-score": -0.147}, {"sequence": "GGUGGUCUACUUCACCGCATT against Slc6a20a", "z-score": 0.466}, {"sequence": "GGCCUUAGAACAAGGAAUATT against Cdk7", "z-score": -0.769}, {"sequence": "GGUGUUUAUCGACAGGUACTT against Myo15", "z-score": 0.126}, {"sequence": "GCUCGCUAAAGUGAUUAAATT against Gm5533", "z-score": 0.867}, {"sequence": "GGCAUAGCUCAGUGAUAGCTT against Tmem19", "z-score": 0.117}, {"sequence": "GGCUUACUUCAUUUCAGUUTT against Zfp526", "z-score": 0.0808}, {"sequence": "CGUGCCACUUUUACCGUCCTT against Zdhhc8", "z-score": "-2.43 (active)"}, {"sequence": "CCUGUACAGUUGGAAACAUTT against Snrpd1", "z-score": "-2.02 (active)"}, {"sequence": "CCUAUACAUGCUACUGAACTT against Itga9", "z-score": -0.723}, {"sequence": "GCCACAACUUAAUUUUCUGTT against Nav3", "z-score": -0.305}, {"sequence": "GGAUUAAAGAAAGACAUUGTT against Yme1l1", "z-score": "-2.04 (active)"}, {"sequence": "GGAGGGAAUAUGCAAAUAGTT against Ftdc2", "z-score": "2.36 (active)"}, {"sequence": "GGGCUAGCAUCACAGUUUUTT against Tigd3", "z-score": "2.3 (active)"}, {"sequence": "GAAAAAAAUCCGUUCCCUCTT against Mrpl33", "z-score": 0.257}, {"sequence": "GGCAUCUUGGAGGAUUUGCTT against Cyrib", "z-score": 0.719}, {"sequence": "GGUGAAUUUGAUUGAUGAGTT against Ccnl2", "z-score": "-2.3 (active)"}, {"sequence": "CCAAGUGACUUUAAGGAUGTT against Pcolce", "z-score": 0.759}, {"sequence": "GGAGUGUGAUCAAGUUCAUTT against Eya4", "z-score": "2.16 (active)"}, {"sequence": "GGAAGAUGUAUUCUUCUCCTT against Gemin4", "z-score": 0.499}, {"sequence": "GGAAAAAAUGGAAAACUGGTT against Polr1b", "z-score": -0.965}]}]}
